Source: PubChem BioAssay
Sfp inh: Sfp phosphopantetheinyl transferase inhibition; AID 1490; hit rate 3.5% among 310,000; Q9F4F7; Biochemical Sfp PPTase activity, qHTS; Potency, µM, for inactives: largest response in the series, negative = inhibition, usual class: inhibitors;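 further: the enzyme is Sfp with the accession as filed and its product quenches rhodamine fluorescence; 0% = enzyme reaction without inhibitor and -100% = no enzyme wells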
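Step 1, compound plus 15 nM Sfp-PPTase, 15 min, room temperature. Step 2, add rhodamine-CoA (5 uM) and BHQ-2-YbbR (12.5 uM). Step 3, read 525/598 nm fluorescence at 0 and 30 min.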
12-LOX inh: inhibitors of human 12S-lipoxygenase ALOX12. P18054. purified 12hLO, xylenol orange hydroperoxide absorbance. Potency, µM (doses to about 108 µM), without a hit: top-dose activity change, negative = inhibition, usual class: inhibitors. hit rate 1.1% among 580,000. AID 1671190; further: on the % scale 0 is the no-effect control and ±100 the full control effect
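Hydroperoxide product was detected by ferrous iron/xylenol orange as the 573 to 405 nm absorbance ratio. Arachidonic acid at 40 uM (final) was turned over for 30 min at room temperature by 150 nM human 12hLO, pH 7.0 Hepes buffer, after 15 min compound preincubation.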
G9a inh: inhibitors of human histone lysine methyltransferase G9a; Q96KQ7; hit rate 8.8% among 350,000; G9a H3K9 monomethylation, AlphaScreen, 2 h; AID 504332; Potency, µM (doses to about 102 µM), without a hit: top-dose activity, negative = inhibition, hits mostly inhibitors; further: on the % scale 0 is the no-effect control and ±100 the full control effect; nearly all actives have a fitted effect of over 75% in size
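Quantitative HTS format: methyltransferase activity on a biotin-tagged H3K9 peptide is measured by AlphaScreen, using a rabbit anti-monomethyl-H3K9 antibody with streptavidin donor and anti-IgG acceptor beads. Final levels are 20 nM enzyme, 500 nM peptide, 20 uM SAM; 2 h RT.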
GRP78 ERSR act: inducers of ER stress response in human glioma cells; U87-MG GRP78 promoter luciferase reporter, 16 h; Potency, µM, inactives show top-dose activation, hits mostly activators; hit rate 0.02% among 420,000; AID 602332; further: series mostly up to about 76 µM; % of control where 0% means no effect; nearly all actives have a fitted effect of over 35% in size
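ERSR induction read as luciferase luminescence (Bright-Glo, 10 min at room temperature) in stably transfected human U87-MG glioma cells exposed to compounds for 16 h, using GRP78 as sensor.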
VDR inhibitor: inhibitors of human vitamin D receptor. Potency, µM, without a hit: max response, negative = inhibition, usual class: inhibitors. hit rate 0.93% among 400,000. VDR-SRC2-3 peptide fluorescence polarization, 2 h; further: on the % scale 0 is the no-effect control and ±100 the full control effect
Target sequence (P11473 whole entry, looked up): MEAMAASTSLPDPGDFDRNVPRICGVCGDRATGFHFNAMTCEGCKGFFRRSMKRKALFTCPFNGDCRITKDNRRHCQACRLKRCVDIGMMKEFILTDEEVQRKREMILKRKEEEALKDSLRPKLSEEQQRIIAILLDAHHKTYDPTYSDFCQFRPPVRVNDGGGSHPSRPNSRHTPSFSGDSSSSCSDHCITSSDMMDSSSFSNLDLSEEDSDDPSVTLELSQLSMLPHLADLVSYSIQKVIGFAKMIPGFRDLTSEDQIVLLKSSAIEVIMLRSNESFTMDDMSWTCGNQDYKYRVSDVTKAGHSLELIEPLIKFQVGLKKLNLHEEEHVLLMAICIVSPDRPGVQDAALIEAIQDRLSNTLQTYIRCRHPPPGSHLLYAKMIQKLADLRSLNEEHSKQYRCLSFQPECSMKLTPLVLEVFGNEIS
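Fluorescence polarization assay of small-molecule disruption of VDR binding to coregulator peptide SRC2-3. Compounds and controls pin-transferred, then read after 2 h incubation at ambient room temperature.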
Active calls of the source: *; ? = inconclusive; . = no result shown; [ ] = another dose, or the depositor's remark. Many of the other results were omitted from the sample, so hits are more common in it than they were. The call rests on the fitted dose curve; in most records, active means well fitted curve in the direction sought with a large enough effect; inconclusive means small, poorly fitted or top-dose-only effect, or another doubt; inactive means no such curve, though single readings can be large; an effect the other way counts as inactive or inconclusive. Potency means the concentration at half of the fitted maximal effect.

SMILES	Sfp inh	12-LOX inh	G9a inh	GRP78 ERSR act	VDR inhibitor
CC(=O)NCCc1ccc(C(=O)COC(=O)c2ccc(C)c(O)c2)s1	.	-44%	.	.	.
CCCSS/C(CCO)=C(\C)N(C=O)Cc1cnc(C)nc1N	.	-10%[22.9 µM]	.	.	.
O=C(CC1CCCCC1)N1CCC2(CC1)NC(=O)N(c1ccccc1)N2	.	7.1µM*	.	.	.
CCCC1=[N+](CC(=O)c2ccccc2)CCn2cccc21	7%	-19%	-14%[59 µM]	-4%	8%
COc1ccc(NC(=O)C2CCCCN2CC(=O)OCc2ccccc2)cc1OC (stereo not drawn)	19%	8%	?	1%	-4%
CCn1nc([N+](=O)[O-])c(C(C#N)c2nc3cc(C(F)(F)F)ccc3s2)c(Cl)c1=O (stereo not drawn)	-18%	?	11µM*	?	?
CCOc1ccc2nc(N(CCN(C)C)C(=O)c3cc4ccccc4cc3OC)sc2c1	?	.	50µM*	-4%	-12%
Cc1ccc(-c2cc3c(=O)n(CCNC(=O)c4ccc(Cl)cc4)ccn3n2)cc1C	.	-24%	.	.	.
O=C(COCC(=O)N1CCN(c2ccccc2)CC1)NCc1ccc2c(c1)OCO2	.	-3%	.	.	.
Cc1cc(C(=O)COc2ncnc3ccccc23)c(C)n1C	.	12%	.	.	.
O=C1NCc2ccccc2CC12CCCN(Cc1ccnc3ccccc13)C2 (stereo not drawn)	.	22µM*	.	.	.
CCCCn1c(N)c(N(CC(C)C)C(=O)C2CCC2)c(=O)[nH]c1=O	.	12%	15%[12.7 µM]	-2%	-8%
Cc1ccccc1C(=O)Nc1sc(C)c(C)c1C(=O)c1ccccc1	32µM*	?	10µM*	-5%	?
CN1CCc2nc(SCC(=O)Nc3cccc(F)c3)c(C#N)c(-c3cccs3)c2C1	79µM*	?	.	1%	?
Cc1ccc(S(=O)(=O)NCc2c(C)nn(Cc3ccccc3)c2C)cc1C	.	0%	.	.	.
O=C1CCc2cc(C(=O)NCCc3ccc4c(c3)OCCO4)ccc2N1	.	25%	.	.	.
COc1cc(C)cc(OC)c1OCc1ccc(C#N)cc1	.	5%	.	.	.
CC(C)c1nc2c(c(-c3ccc(O)cc3)n1)CN([S+](=O)([O-])c1cccc(C(F)(F)F)c1)CC2	.	-23%	.	.	.
COc1cccc(OC)c1NC(=O)CN1CCN(C)CC1	79µM*	?	45µM*	-5%	10%
O=C(NC1CC1)c1cc(-c2ccccc2F)cc2c1OCCN2Cc1cccnc1	.	-1%[176 µM]	.	.	.
Cc1ccc(Nc2nc3ccccc3nc2NS(=O)(=O)c2ccc(F)cc2)cc1	.	-2%	.	.	.
CSc1nsc(SCC(=O)Nc2ccc(Cl)c(C(=O)O)c2)n1	2%	-18%	50µM*	-3%	-14%
Cc1cccc(C)c1NC(=O)CSc1nnc(-c2ccco2)c(-c2ccco2)n1	11µM*	.	19%[0.501 µM]	-2%	?
CCn1nc(C(=O)Nc2nc(C)c(C(C)=O)s2)c2ccccc2c1=O	.	-14%	.	.	.
COC(=O)c1ccc(/C=N/NS(=O)(=O)c2cc(C)ccc2C)cc1	9%	-17%	2.5µM*	-4%	?
SMILES	Sfp inh	12-LOX inh	G9a inh	GRP78 ERSR act	VDR inhibitor
CCN1CCN(c2ccc(S(=O)(=O)N3CCOCC3)cc2NC(=O)/C=C/c2ccc(OC)c(OC)c2)CC1	.	?	14µM*	-5%	-1%
COc1ccc(Nc2ccc(S(=O)(=O)N3CCCCCC3)cc2[N+](=O)[O-])cc1	0%	-1%	11µM*	-2%	-16%
CCOC(=O)c1c(C)[nH]c(N=Nc2ccccc2)c1C	-24%	?	40µM*	7%	5%
Cc1ccccc1-n1nc(C)c2c(C(=O)NN)cc(-c3ccncc3)nc21	7%	10%	-6%	-2%	5%
CCOc1ccc(-n2nnnc2SCC(=O)c2ccccc2)cc1	1%	0%	-4%	-5%	-5%
COc1ccccc1N=Cc1c(C)[nH]n(-c2ccc(C)cc2C)c1=O	-6%	-2%	50µM*	-1%	-17%
CCCCOc1ccc(S(=O)(=O)n2nc(C)c(S(=O)(=O)N3CCC(C)CC3)c2C)cc1	.	-19%	-2%[59 µM]	-2%	5%
COCC(C)n1c(C)cc(C(=O)COC(=O)c2nc3nc(C)cc(C)n3n2)c1C (stereo not drawn)	14%	-30%	56µM*	-1%	-7%
O=C(Cn1c2[n+](c3ccc(C(F)(F)F)cc31)CCCCC2)c1cccc([N+](=O)[O-])c1	6%	-7%	?	-3%	-14%
Cc1ccc(S(=O)(=O)n2ccc3c(OCCOCCNCc4ccc(F)cc4)cccc32)cc1	71µM*	?	?	-15%	12%
